Bioassay records as filed in PubChem BioAssay.
SW480 rereplic: A quantitative high throughput screen for small molecules that induce DNA re-replication in SW480 colon adenocarcinoma cells; SW480 DNA re-replication, Hoechst DNA content imaging, 48 h; Potency, µM (titrated, usually from 46.1 µM), for inactives: at the highest dose re-replication activation, most hits filed as activators; 340,000 compounds, 1.8% hits; AID 624297, 2012; further: % of control where 0% means no effect; nearly all actives have a fitted effect of over 55% in size
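SW480 cells exposed to compounds for 48 hr at 37 C, 5% CO2, then Hoechst-stained 40 min. Nuclear DNA content imaged by fluorescence scanning (405 nm excitation, 500-530 nm emission); re-replication scored as increased high-intensity nuclei.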
HT1080 IDH1KD tx: qHTS for induction of synthetic lethality in tumor cells producing 2HG: qHTS for the HT-1080-IDH1KD cell line | HT-1080 IDH1 knockdown viability, ATP luminescence, 48 h | Potency, µM (doses to about 46.1 µM), for the others: top-dose activity, negative = toxicity, usual class: cytotoxic | 360,000 compounds, 2% hits | AID 686971, 2013;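 further: 0% = DMSO wells and -100% = cell-free medium wells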
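In this qHTS, HT-1080 cells depleted of IDH1 are exposed for 48 h at 37 °C to compound titrations. Toxicity is scored from CellTiter-Glo luminescence, with DMSO as full viability and medium alone as none.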
KB-3-1 tox: qHTS assay for MDR1-selective chemotherapeutics: Primary screen using the parental adenocarcinoma cell KB-3-1. Potency, µM (highest dose often 46.1 µM), usual class: cytotoxic. 400,000 compounds, 1.4% hits. KB-3-1 viability, CellTiter-Glo ATP luminescence, 72 h; further: on the % scale 0 is the no-effect control and ±100 the full control effect; nearly all actives have a fitted effect of over 60% in size
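Using CellTiter-Glo luminescence, growth of non-resistant KB-3-1 adenocarcinoma cells is assessed 72 h after pin-tool compound addition at 37 °C. Normalized responses across the concentration series yield fitted curves.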
MCF10A rereplic: A quantitative high throughput screen for small molecules that induce DNA re-replication in MCF 10a normal breast cells; MCF 10A DNA re-replication, Hoechst nuclear intensity, 48 h; Potency, µM (highest dose often 46.1 µM), inactives show top-dose activity, positive = re-replication, most hits filed as activators; 350,000 compounds, 2.9% hits; further: % of control where 0% means no effect; nearly all actives have a fitted effect of over 50% in size
HT1080NT lethal: qHTS for induction of synthetic lethality in tumor cells producing 2HG: qHTS for the HT-1080-NT fibrosarcoma cell line; AID 686970, 2013; Potency, µM (titrated, usually from 46.1 µM), without a hit: top-dose activity, negative = less viability, actives largely listed as cytotoxic; HT-1080-NT fibrosarcoma viability, CellTiter-Glo ATP luminescence, 48 h; 360,000 compounds, 1.6% hits;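 further: NT is the 2HG producing partner of a matched IDH1 knockdown line; 0% = DMSO-treated cells and -100% = media-only wells without cells; nearly all actives have a fitted effect of over 55% in size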
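Toxicity toward the 2HG-producing NT line was scored as %Activity, normalised to DMSO and no-cell wells, from CellTiter-Glo luminescence after 48 hours' treatment.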
KB-V1 MDR tox: qHTS assay for MDR1-selective chemotherapeutics: Primary screen using the drug-selected MDR subline cells KB-V1. Potency, µM (doses to about 46.1 µM), most hits filed as cytotoxic. 400,000 compounds, 3.4% hits. KB-V1 MDR cells viability, CellTiter-Glo, 72 h; further: on the % scale 0 is the no-effect control and ±100 the full control effect; nearly all actives have a fitted effect of over 60% in size
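KB-V1 cells (P-gp-expressing MDR subline of KB-3-1) in phenol-red-free DMEM with 10% FBS were exposed to library compounds over a concentration series for 72 h at 37 degrees C. Viability read by CellTiter-Glo luminescence; concentration-effect curves fitted after normalization.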
* = called active by the depositor. Most compounds without a hit are left out; they make up all but 7.9% or so of the library. The call rests on the fitted dose curve; in most records, active means well fitted curve in the direction sought with a large enough effect; inconclusive means small, poorly fitted or top-dose-only effect, or another doubt; inactive means no such curve, though single readings can be large; an effect the other way counts as inactive or inconclusive. Potency means the concentration at half of the fitted maximal effect.

CN1OC[C@@H]2CN(S(=O)(=O)c3ccccc3)[C@H](c3ccc(N4CCCCC4)cc3)C[C@@H]21 was read as HT1080 IDH1KD tx -5.0%, KB-3-1 tox inconclusive, HT1080NT lethal -3.6% and KB-V1 MDR tox inactive.
Screening O=S(=O)(NC(=S)c1ccccc1)c1ccccc1 returned SW480 rereplic -7.7%, HT1080 IDH1KD tx 24.2%, KB-3-1 tox inconclusive, MCF10A rereplic 0.9%, HT1080NT lethal inconclusive and KB-V1 MDR tox inactive.
Screening COC(=O)Cn1c(C2CC(=O)N(c3c(C)cccc3C)C2)nc2ccccc21 (stereo not given) returned KB-3-1 tox inactive and KB-V1 MDR tox inactive.
`COc1ccc(-c2ccc(C#N)c(SCC(=O)NCCc3ccccc3)n2)cc1OC` gave SW480 rereplic 3.3%, HT1080 IDH1KD tx 3.1%, KB-3-1 tox inactive, MCF10A rereplic 9.2%, HT1080NT lethal 1.4% and KB-V1 MDR tox inactive.
Cc1ccc(C(=O)NCC(c2ccc(Cl)cc2)N2CCCCC2)cc1 (stereo not given) was read as KB-3-1 tox inactive and KB-V1 MDR tox inactive.
For Oc1ccc(CN2CCCc3ccccc32)c2cccnc12 the results were SW480 rereplic 11.4%, HT1080 IDH1KD tx inconclusive, KB-3-1 tox 23.1µM*, MCF10A rereplic 19.5%, HT1080NT lethal -28.3% and KB-V1 MDR tox inconclusive.
Cc1c(C(=O)NCc2ccc(F)cc2)sc2nc3n(c(=O)c12)CCC3 was read as KB-3-1 tox inactive and KB-V1 MDR tox inactive.
C=CCNC(=S)Nc1sc2c(c1C(=O)OCC)CC(C(C)C)OC2 (stereo not given) was read as SW480 rereplic inconclusive, HT1080 IDH1KD tx 7.94µM*, KB-3-1 tox inactive, MCF10A rereplic 11.6µM*, HT1080NT lethal 6.31µM* and KB-V1 MDR tox inconclusive.
For CCOC(=O)c1nnc(-c2ccccc2)nc1Sc1ccccc1Cl the results were SW480 rereplic inconclusive, HT1080 IDH1KD tx 20.6µM*, KB-3-1 tox inconclusive, MCF10A rereplic 6.51µM*, HT1080NT lethal inconclusive and KB-V1 MDR tox inactive.
`CCCNC(=O)C1(C)CCCN(C(=O)c2cccc(Cl)c2)C1` (stereo not given) gave HT1080 IDH1KD tx 6.2%, KB-3-1 tox inactive, HT1080NT lethal 20.3% and KB-V1 MDR tox inactive.
`Cc1sc(NC(=O)c2ccco2)c(CN2CCN(c3ccccn3)CC2)c1C` gave SW480 rereplic 10.5%, HT1080 IDH1KD tx -21.9%, KB-3-1 tox 20.6µM*, MCF10A rereplic inconclusive, HT1080NT lethal -3.6% and KB-V1 MDR tox inconclusive.
Cc1cc(Cl)ccc1OCCCC(=O)NO was read as SW480 rereplic inconclusive, HT1080 IDH1KD tx 20.6µM*, KB-3-1 tox inconclusive, MCF10A rereplic 3.4%, HT1080NT lethal 20.6µM* and KB-V1 MDR tox inactive.
COc1ccc(CCNC(=O)CN(c2cccc([N+](=O)[O-])c2)S(C)(=O)=O)cc1 was read as SW480 rereplic -13.9%, HT1080 IDH1KD tx 6.8%, KB-3-1 tox inactive, MCF10A rereplic 2.0%, HT1080NT lethal 4.6% and KB-V1 MDR tox inactive.
`O=C(c1cccs1)N1CCN(C(=O)c2cccs2)C1=S` gave SW480 rereplic 16.4µM*, HT1080 IDH1KD tx 20.6µM*, KB-3-1 tox 14.6µM*, MCF10A rereplic 5.8µM*, HT1080NT lethal inconclusive and KB-V1 MDR tox 2.91µM*.
Screening COc1ccc(-c2nn(-c3ccccc3)cc2/C=C/C(=O)N2CCN(c3ccccn3)CC2)cc1 returned SW480 rereplic 4.4%, HT1080 IDH1KD tx -5.4%, KB-3-1 tox inactive, MCF10A rereplic 11.6%, HT1080NT lethal 2.4% and KB-V1 MDR tox 14.6µM*.
COc1cc(Nc2nc3ccccc3n3nnnc23)cc(OC)c1OC was read as SW480 rereplic -4.8%, HT1080 IDH1KD tx 0.9%, KB-3-1 tox inactive, MCF10A rereplic 29.1µM*, HT1080NT lethal 14.3% and KB-V1 MDR tox inactive.
For COc1ccc(C2NC(=S)NC3=C2CCCC3=C2SCCS2)cc1 (stereo not given) the results were SW480 rereplic inconclusive, HT1080 IDH1KD tx 6.51µM*, KB-3-1 tox inconclusive, MCF10A rereplic 18.8%, HT1080NT lethal 9.2µM* and KB-V1 MDR tox inactive.
`COc1cc(-c2cc(O)c(-c3ccc4ccccc4n3)c(=O)[nH]2)cc(OC)c1OC` gave SW480 rereplic 20.6µM*, HT1080 IDH1KD tx -26.0%, KB-3-1 tox inconclusive, MCF10A rereplic 11.6µM*, HT1080NT lethal inconclusive and KB-V1 MDR tox inconclusive.
Screening CC1CCN(S(=O)(=O)c2ccc3c(ccn3CC(=O)NCc3ccc(N(C)C)cc3)c2)CC1 returned KB-3-1 tox inactive and KB-V1 MDR tox inactive.
`Cc1cccc(-n2cc(CN3CCN(c4ccccn4)CC3)c(-c3cccc(F)c3)n2)c1` gave SW480 rereplic -1.8%, HT1080 IDH1KD tx -5.2%, KB-3-1 tox inconclusive, MCF10A rereplic 15.0%, HT1080NT lethal 0.3% and KB-V1 MDR tox inactive.
COc1ccc(Cl)cc1CNC[C@H]1O[C@@H](n2ccc(N)nc2=O)[C@H](O)[C@@H]1O was read as HT1080 IDH1KD tx -1.6%, KB-3-1 tox inactive, HT1080NT lethal -0.7% and KB-V1 MDR tox inactive.
For CCN(CC)C(=O)Cn1nnc2sc(-c3ccccc3)cc2c1=O the results were KB-3-1 tox inactive and KB-V1 MDR tox inactive.
`CC1(C(=O)O)CCN1C(=O)c1cccc(OC(F)(F)F)c1` (stereo not given) gave HT1080 IDH1KD tx 12.9%, KB-3-1 tox inactive, HT1080NT lethal 18.9% and KB-V1 MDR tox inactive.
Screening COc1ccccc1N1CCN(C(=O)c2sc3ncnc(N4CCN(c5ccccn5)CC4)c3c2C)CC1 returned SW480 rereplic 5.1%, HT1080 IDH1KD tx 29.1µM*, KB-3-1 tox inconclusive, MCF10A rereplic 18.4µM*, HT1080NT lethal 14.6µM* and KB-V1 MDR tox 23.1µM*.
`COc1ccccc1CNC(=O)C1CCN(S(=O)(=O)c2ccc3c(c2)OCCCO3)CC1` gave SW480 rereplic 20.8%, HT1080 IDH1KD tx 5.1%, KB-3-1 tox inactive, MCF10A rereplic -0.3%, HT1080NT lethal 1.4% and KB-V1 MDR tox 18.4µM*.
